In assay [1] the test system is frog Estrogen Receptor (ER), gene 398734. The assay is described as follows: ATG_frER1_XSP2: Attagene TRANS-FACTORIAL Multi-Species (XSP2) HepG2 Assay for frog Estrogen Receptor (ER) (AID 2283821).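 Further: hits raise reporter mRNA above DMSO baseline so potency means agonist or activator.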 In outline:
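HepG2 cells transiently transfected with multiplexed GAL4-UAS reporter units expressing chimeric NR-Gal4 proteins (TRANS format) were dosed for 24 h. Reporter mRNA was quantified by RT-PCR, FAM primer extension, HpaI digestion and capillary electrophoresis; gain of signal relative to DMSO.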

Assay [2] deals with GAL4 Transcription Factor (Internal Marker), GAL4 (gene 855828) (UniProt P04386). Kind of assay: ATG_GAL4_XSP2: Attagene TRANS-FACTORIAL Multi-Species (XSP2) HepG2 Assay for GAL4 Transcription Factor (Internal Marker) (AID 2283814).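 Further: GAL4 reporter mRNA background control in MRTU transfected cells not a receptor target.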 The method in brief: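 Background-control readout: gain-of-signal fitted against DMSO. After 24 h exposure of transfected HepG2 (MRTU, GAL4-UAS reporters; 3 nM 6-alpha-fluorotestosterone, 1.5 nM norgestrel present), transcripts quantified by RT-PCR and capillary electrophoresis fluorescence.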

The test system of assay [3] is turtle Androgen Receptor (AR), gene 101947425. Kind of assay: ATG_trAR_XSP2: Attagene TRANS-FACTORIAL Multi-Species (XSP2) HepG2 Assay for turtle Androgen Receptor (AR) (AID 2283815).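 On AC50: reporter mRNA from a Gal4 chimera of turtle AR measured by RT-PCR; potency for gain of reporter signal meaning activation above DMSO baseline.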 The method in brief:
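Reporter transcripts were quantified via RT-PCR and capillary electrophoresis and fitted upward against DMSO. Transiently transfected human HepG2 cells carrying NR-Gal4 chimeras were exposed 24 h, with 3 nM 6-alpha-fluorotestosterone plus 1.5 nM norgestrel added.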

Assay [4] has as its target zebrafish Estrogen Receptor (ER1), esr1 (gene 259252) (UniProt P57717). The assay is described as follows: ATG_zfER1_XSP2: Attagene TRANS-FACTORIAL Multi-Species (XSP2) HepG2 Assay for zebrafish Estrogen Receptor (ER1) (AID 2283816). In outline: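 After 24 h compound exposure, RNA from transfected HepG2 cells was reverse-transcribed and reporter transcripts resolved by capillary electrophoresis. The TRANS format reads exogenous zebrafish ER1-Gal4 chimera activity on GAL4-UAS elements; gain of signal against DMSO.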

For assay [5], the target named is chicken Estrogen Receptor (ERa), ESR1 (gene 396099) (UniProt P06212). The assay is described as follows: ATG_chERa_XSP2: Attagene TRANS-FACTORIAL Multi-Species (XSP2) HepG2 Assay for chicken Estrogen Receptor (ERa) (AID 2283817).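 Further: actives raise reporter signal above DMSO so AC50 reflects ER activation.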 In outline:
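Reporter mRNA induction read by RT-PCR, fluorescent labelling and capillary electrophoresis after 24 h exposure; positive-direction fit against DMSO baseline. HepG2 cells transfected with multiplexed GAL4-UAS units including chicken ERa chimera; medium contained 3 nM 6-alpha-fluorotestosterone plus 1.5 nM norgestrel.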

Assay [6] relates to zebrafish Estrogen Receptor (ER2a), gene 317734. The assay is described as follows: ATG_zfER2a_XSP2: Attagene TRANS-FACTORIAL Multi-Species (XSP2) HepG2 Assay for zebrafish Estrogen Receptor (ER2a) (AID 2283818).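 Further: hits raise reporter mRNA so AC50 reflects activation of zebrafish ER2a.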 The method in brief:
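Multiplexed trans-reporter readout: RT-PCR then capillary electrophoresis of reporter transcripts after 24 h compound treatment. Human HepG2 carries transfected zebrafish ER2a-Gal4 chimera; 3 nM 6-alpha-fluorotestosterone plus 1.5 nM norgestrel present. Induction scored against DMSO.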

Assay [7] concerns chicken Androgen Receptor (AR), gene 422165. Kind of assay: ATG_chAR_XSP2: Attagene TRANS-FACTORIAL Multi-Species (XSP2) HepG2 Assay for chicken Androgen Receptor (AR) (AID 2283819).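 Further: hits raise reporter mRNA above DMSO so potency is for activation.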 In outline: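 Readout is reporter mRNA induction via RT-PCR/capillary electrophoresis after 24 h chemical exposure, positive direction relative to DMSO. Transiently transfected HepG2 express chimeric chicken AR–GAL4; AR stimulated by 3 nM 6-alpha-fluorotestosterone and 1.5 nM norgestrel.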

The nature of assay [8]: ATG_M_19_XSP2: Attagene TRANS-FACTORIAL Multi-Species (XSP2) HepG2 Assay for M32 Transcription Factor (Internal Marker) (AID 2283822). The method, then:
(§1) ATG_XSP2_multi-species_TRANS is a cell-based, multiplexed assay created by modifying the existing Attagene TRANS-FACTORIAL system to include a panel of nuclear receptors from some or all the following species: human (Homo sapiens), mouse (Mus musculus), frog (Xenopus laevis), zebrafish (Danio rerio), chicken (Gallus gallus), and turtle (Chrysemys picta). The ECOTOX-FACTORIAL format uses HepG2, a human liver cell line, with measurements taken at 24 hours after chemical dosing in a 24-well plate. Xsp2 included 3 nM 6-alpha-fluorotestosterone and 1.5 nM norgestrel to stimulate the androgen receptor.ATG_M_19_XSP2 is one of 29 assay components measured or calculated from the ATG_XSP2_multi-species_TRANS assay. It is designed to make measurements of mRNA induction, a form of inducible reporter, as detected with fluorescence intensity signals by Reverse transcription polymerase chain reaction (RT-PCR) and Capillary electrophoresis technology.This assay endpoint, ATG_M_19_XSP2, was analyzed in the positive analysis fitting direction relative to DMSO as the negative control and baseline of activity. […] Furthermore, this assay endpoint can be referred to as a secondary readout, because this assay has produced multiple assay endpoints where this one serves a background control function. […]
Human liver HepG2 cells are transiently transfected with multiple reporter transcription units (MRTUs) in 6-well plates using FuGene 6 reagent (Roche; 3 ml FuGene/1 mg DNA). […] A major difference between the CIS and TRANS system is that in CIS activities of endogenous TFs are measured, whereas the TRANS assay evaluates changes in activities of exogenous, chimeric NR-Gal4 proteins. […] The fragments were purified using Qiaquick PCR columns (Qiagen), analyzed on an ABI 3130xL genetic analyzer (Applied Biosystems) with peak positions identified by using a set of X-rhodamine (ROX)-labeled MapMarker1000 molecular weight standards (BioVentures). […]

Assay [9] deals with Estrogen receptor beta (Homo sapiens) (UniProt Q92731). Kind of assay: ATG_hERb_XSP2: Attagene TRANS-FACTORIAL Multi-Species (XSP2) HepG2 Assay for human Estrogen Receptor (ERb) (AID 2283813).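 Further: actives raise reporter mRNA above DMSO so AC50 reflects agonist induction.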 The method in brief: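 Transient TRANS reporter system in HepG2: after 24 h of chemical, RNA is reverse-transcribed, reporter cDNA amplified, FAM-labelled and sized by capillary electrophoresis. Induction of the human ERb-Gal4 reporter is measured relative to DMSO.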

The target of assay [10] is human Androgen Receptor (AR), AR (gene 367) (UniProt P10275). The assay is described as follows: ATG_hAR_XSP2: Attagene TRANS-FACTORIAL Multi-Species (XSP2) HepG2 Assay for human Androgen Receptor (AR) (AID 2283820). The method, then: as §1, with “receptor.ATG_hAR_XSP2” for “receptor.ATG_M_19_XSP2”, “technology.The” for “technology.This”, “endpoint ATG_hAR_XSP2” for “endpoint, ATG_M_19_XSP2,”, “primary” for “secondary”, “reporter gene” for “background control”

Where “and” joins values, the source holds several entries; their conditions need not be identical. Equal values may be shown once. Records with an inconclusive call do not appear. A structure can be active in one record and inactive in another. Calls of active or inactive are those of the source. How the source made its calls: active means hit-call score of the fitted dose curve at least 0.9, where 1 is the maximum; inconclusive means response in the unintended direction; inactive means score below 0.9.

This passage reports outcome and AC50 results from PubChem BioAssay (EPA / NIEHS).

Sequence of GAL4 Transcription Factor (Internal Marker), GAL4 (gene 855828) (P04386 whole entry, looked up, the tested form may be a part): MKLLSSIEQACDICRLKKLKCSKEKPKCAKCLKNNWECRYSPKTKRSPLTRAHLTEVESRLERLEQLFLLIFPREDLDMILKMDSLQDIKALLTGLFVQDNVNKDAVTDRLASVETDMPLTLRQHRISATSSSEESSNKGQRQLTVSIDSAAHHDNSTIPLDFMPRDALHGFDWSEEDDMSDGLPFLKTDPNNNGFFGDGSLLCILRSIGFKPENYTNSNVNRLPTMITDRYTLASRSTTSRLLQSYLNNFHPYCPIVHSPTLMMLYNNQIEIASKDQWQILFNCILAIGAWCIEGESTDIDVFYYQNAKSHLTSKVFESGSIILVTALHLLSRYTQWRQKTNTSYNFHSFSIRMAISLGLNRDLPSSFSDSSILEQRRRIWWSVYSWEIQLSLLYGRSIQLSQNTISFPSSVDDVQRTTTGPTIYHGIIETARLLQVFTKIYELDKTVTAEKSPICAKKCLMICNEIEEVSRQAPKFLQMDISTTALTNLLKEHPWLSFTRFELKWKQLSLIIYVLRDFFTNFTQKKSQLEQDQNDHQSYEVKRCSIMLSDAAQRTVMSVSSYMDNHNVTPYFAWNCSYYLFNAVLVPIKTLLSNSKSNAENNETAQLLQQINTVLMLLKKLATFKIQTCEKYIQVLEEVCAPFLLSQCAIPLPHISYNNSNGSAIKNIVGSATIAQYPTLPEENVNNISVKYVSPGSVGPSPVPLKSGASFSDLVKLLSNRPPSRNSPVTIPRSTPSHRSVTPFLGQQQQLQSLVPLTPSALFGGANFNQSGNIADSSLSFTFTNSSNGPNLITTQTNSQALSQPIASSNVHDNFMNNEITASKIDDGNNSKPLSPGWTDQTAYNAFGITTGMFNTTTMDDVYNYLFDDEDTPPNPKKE
Sequence of Estrogen receptor beta (Homo sapiens) (Q92731 whole entry, looked up, the tested form may be a part): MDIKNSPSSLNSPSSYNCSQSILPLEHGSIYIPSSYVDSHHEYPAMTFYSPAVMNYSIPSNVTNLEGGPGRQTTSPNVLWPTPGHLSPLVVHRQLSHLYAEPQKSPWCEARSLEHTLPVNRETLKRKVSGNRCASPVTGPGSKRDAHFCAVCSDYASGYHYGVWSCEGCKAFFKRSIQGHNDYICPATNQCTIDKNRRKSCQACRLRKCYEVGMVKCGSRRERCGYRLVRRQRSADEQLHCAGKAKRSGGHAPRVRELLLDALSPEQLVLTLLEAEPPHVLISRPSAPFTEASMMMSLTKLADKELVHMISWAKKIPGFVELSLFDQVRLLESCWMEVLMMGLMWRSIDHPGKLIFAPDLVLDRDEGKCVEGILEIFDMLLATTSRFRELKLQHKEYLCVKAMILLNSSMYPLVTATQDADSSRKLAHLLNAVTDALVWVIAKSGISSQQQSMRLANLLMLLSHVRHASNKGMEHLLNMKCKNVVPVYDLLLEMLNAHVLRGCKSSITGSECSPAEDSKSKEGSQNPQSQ
Sequence of chicken Estrogen Receptor (ERa), ESR1 (gene 396099) (P06212 whole entry, looked up, the tested form may be a part): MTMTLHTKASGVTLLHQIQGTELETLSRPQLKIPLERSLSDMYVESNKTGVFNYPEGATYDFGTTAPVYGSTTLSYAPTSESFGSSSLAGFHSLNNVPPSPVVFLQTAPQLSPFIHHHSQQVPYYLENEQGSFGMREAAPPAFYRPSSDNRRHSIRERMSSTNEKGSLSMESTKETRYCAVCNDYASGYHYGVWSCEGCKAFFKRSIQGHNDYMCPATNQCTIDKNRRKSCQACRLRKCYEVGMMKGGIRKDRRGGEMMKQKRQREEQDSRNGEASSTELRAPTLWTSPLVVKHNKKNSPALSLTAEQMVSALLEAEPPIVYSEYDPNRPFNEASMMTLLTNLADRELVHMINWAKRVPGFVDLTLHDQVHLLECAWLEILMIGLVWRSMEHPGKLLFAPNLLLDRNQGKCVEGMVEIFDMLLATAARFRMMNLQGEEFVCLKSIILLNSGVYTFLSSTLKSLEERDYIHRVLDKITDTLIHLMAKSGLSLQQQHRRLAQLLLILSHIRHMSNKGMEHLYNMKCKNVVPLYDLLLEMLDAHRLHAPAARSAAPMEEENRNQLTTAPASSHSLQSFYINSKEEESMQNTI
Sequence of zebrafish Estrogen Receptor (ER1), esr1 (gene 259252) (P57717 whole entry, looked up, the tested form may be a part): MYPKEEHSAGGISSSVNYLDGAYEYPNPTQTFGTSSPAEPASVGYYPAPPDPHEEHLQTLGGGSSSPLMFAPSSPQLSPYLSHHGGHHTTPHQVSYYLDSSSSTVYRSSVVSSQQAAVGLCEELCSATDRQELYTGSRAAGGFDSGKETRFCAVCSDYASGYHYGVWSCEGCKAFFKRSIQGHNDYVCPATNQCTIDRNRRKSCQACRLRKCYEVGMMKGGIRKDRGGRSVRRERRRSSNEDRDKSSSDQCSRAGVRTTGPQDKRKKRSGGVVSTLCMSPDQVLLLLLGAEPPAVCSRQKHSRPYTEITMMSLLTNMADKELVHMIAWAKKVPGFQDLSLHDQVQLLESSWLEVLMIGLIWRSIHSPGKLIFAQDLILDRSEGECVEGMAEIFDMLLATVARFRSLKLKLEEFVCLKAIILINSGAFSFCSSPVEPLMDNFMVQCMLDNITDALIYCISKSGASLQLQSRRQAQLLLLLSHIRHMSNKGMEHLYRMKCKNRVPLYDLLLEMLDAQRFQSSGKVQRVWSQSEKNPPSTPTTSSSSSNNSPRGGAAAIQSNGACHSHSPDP
Sequence of human Androgen Receptor (AR), AR (gene 367) (P10275 whole entry, looked up): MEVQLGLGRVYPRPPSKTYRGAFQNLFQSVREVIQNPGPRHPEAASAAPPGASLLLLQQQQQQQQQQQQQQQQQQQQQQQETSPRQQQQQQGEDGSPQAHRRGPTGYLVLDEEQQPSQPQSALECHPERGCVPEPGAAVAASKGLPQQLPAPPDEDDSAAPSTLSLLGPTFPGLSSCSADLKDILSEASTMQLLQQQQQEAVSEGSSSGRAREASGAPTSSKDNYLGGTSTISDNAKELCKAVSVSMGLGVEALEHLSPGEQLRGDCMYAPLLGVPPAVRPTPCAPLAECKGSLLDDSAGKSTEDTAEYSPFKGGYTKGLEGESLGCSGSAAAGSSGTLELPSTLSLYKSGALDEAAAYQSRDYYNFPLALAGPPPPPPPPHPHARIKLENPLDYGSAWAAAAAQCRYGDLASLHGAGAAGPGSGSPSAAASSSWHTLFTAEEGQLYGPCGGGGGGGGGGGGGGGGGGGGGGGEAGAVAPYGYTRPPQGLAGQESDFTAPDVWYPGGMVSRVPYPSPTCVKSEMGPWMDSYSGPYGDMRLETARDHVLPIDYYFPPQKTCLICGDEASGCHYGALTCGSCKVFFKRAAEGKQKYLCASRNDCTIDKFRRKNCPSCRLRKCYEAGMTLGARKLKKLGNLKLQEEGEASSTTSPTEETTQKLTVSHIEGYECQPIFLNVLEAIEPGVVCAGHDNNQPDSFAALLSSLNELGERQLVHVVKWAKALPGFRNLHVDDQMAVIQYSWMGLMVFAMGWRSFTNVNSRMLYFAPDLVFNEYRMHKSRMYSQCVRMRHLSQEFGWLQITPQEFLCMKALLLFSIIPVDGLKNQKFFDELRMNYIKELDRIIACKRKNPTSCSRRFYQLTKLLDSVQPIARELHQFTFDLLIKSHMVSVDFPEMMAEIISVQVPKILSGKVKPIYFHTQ

Consider `CN(CCOc1ccc(CC2SC(=O)NC2=O)cc1)c1ccccn1` (centres undefined), for which the outcome in [1] was inactive.

As for `CCCCCCCCCCCCN`, the molecule was called inactive in assay [2], in assay [3], in assay [4], in [6], in assay [7] and in assay [1]. Moreover, in assay [8], the molecule was classed as inactive. Moreover, the AC50 (commonly the concentration giving half of the maximal activity seen) was 48.3 µM (active) in assay [5] and 46.7 µM (active) in assay [6].

With `O=c1cc(-c2ccccc2)oc2cc(O)cc(O)c12`, the AC50 in [9] is 42.2 µM (active) and 2.03 µM (active); in assay [3], 1.41 µM (active); in assay [4] it was 6.38 µM (active); in [5] it was 7.18 µM (active) and 2.51 µM (active); in assay [6] it was 6.82 µM (active) and 2.26 µM (active); in assay [7], 1.51 µM (active). Also, the AC50 in assay [10] was 23.8 µM (active). Besides, the outcome in assay [4], in assay [7], in assay [10] and in assay [1] was inactive.

Consider `O=C(Oc1ccccc1)c1ccc(O)cc1`, for which the AC50 in assay [9] is 6.15 µM (active); in assay [4], 58.3 µM (active); in assay [5], 27.8 µM (active); in assay [6], 63.9 µM (active) and 27.7 µM (active); in [1], 27.2 µM (active). The molecule was called inactive in [9], in [2], in [3], in assay [4], in assay [5] and in [7]. Besides, the result in assay [1] and in assay [8] was inactive.

Turning to `CN(C)C(=N)N=C(N)N`, the call in assay [2], in [3], in assay [6], in assay [7] and in assay [8] was inactive.
